Screening results as filed in PubChem BioAssay.
ATXN viability = reduces viability in counter-screen for ATXN expression inhibitors. S2 cells (HEK-293 line with an ATXN2-luciferase reporter) viability, CellTiter-Fluor protease fluorescence, 24 h. Potency, µM (series often up to 56.7 µM), actives largely listed as cytotoxic. 400,000 compounds, 0.49% hits; also: nearly all actives have a fitted effect of over 40% in size
HepG2 viability = HepG2 cytotoxicity, counter-screen for TGF-b inhibitors; Potency, µM (series often up to 46.1 µM), inactives show at the highest dose activity change, negative = cytotoxicity, most hits filed as cytotoxic; HepG2 CAGA-GFP viability, ATP luminescence, 18 h; 410,000 compounds, 0.76% hits
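HepG2 CAGA-GFP cells (1000/well, DMEM with 1% FBS) received compound, then TGF-beta at 500 pg/mL final, and were incubated 18 hours at 37 degrees C. Viability was read by CellTiter-Glo luminescence. Media-only wells were set as complete cell-killing and DMSO as no toxicity.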
12-LOX inh = ALOX12 (human) lipoxygenase inhibition; purified 12hLO, xylenol orange hydroperoxide absorbance; Potency, µM (series often up to 108 µM), without a hit: at the top dose activity change, negative = inhibition, hits mostly inhibitors; 580,000 compounds, 1.1% hits; AID 1671190; P18054; also: % is scaled to controls: 0 for no effect and ±100 for the full control effect
Target sequence (P18054 whole entry, looked up): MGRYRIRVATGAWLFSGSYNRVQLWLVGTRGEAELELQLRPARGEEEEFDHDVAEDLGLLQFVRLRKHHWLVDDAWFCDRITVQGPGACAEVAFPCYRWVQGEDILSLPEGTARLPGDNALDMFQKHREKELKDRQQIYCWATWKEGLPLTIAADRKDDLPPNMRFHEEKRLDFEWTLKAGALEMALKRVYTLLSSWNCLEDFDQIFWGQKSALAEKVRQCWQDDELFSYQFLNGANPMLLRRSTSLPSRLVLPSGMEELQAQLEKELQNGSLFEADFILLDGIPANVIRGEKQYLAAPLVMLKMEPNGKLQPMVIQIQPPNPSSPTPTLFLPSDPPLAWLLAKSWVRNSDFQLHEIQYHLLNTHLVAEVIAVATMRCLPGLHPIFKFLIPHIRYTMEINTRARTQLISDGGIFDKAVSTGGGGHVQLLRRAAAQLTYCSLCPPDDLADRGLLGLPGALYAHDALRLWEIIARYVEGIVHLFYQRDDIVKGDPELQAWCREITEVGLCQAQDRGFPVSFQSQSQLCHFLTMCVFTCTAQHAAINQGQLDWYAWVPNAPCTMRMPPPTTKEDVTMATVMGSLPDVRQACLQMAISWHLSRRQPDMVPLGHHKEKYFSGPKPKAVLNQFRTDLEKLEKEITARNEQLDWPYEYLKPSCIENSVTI
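Hydroperoxide product was detected by ferrous iron/xylenol orange as the 573 to 405 nm absorbance ratio. Arachidonic acid at 40 uM (final) was turned over for 30 min at room temperature by 150 nM human 12hLO, pH 7.0 Hepes buffer, after 15 min compound preincubation.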
TGFb SMAD3 inh = inhibitors of TGF-b signaling. 410,000 compounds, 1.2% hits. Potency, µM (titrated, usually from 46.1 µM), without a hit: at the top dose activity, negative = inhibition, usual class: inhibitors. HepG2 CAGA-GFP TGF-b/SMAD3 reporter, GFP fluorescence, 18 h; TGF-beta stimulated, 500 pg/mL final; also: % is scaled to controls: 0 for no effect and ±100 for the full control effect; nearly all actives have a fitted effect of over 65% in size
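Inhibition of TGF-beta-driven CAGA-GFP reporter expression in HEPG2 cells is measured by cellular GFP fluorescence after 18 h stimulation with 500 pg/mL recombinant TGF-beta in 1% FBS medium at 37 degrees C.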
ATXN2 expr inh = inhibitors of ATXN2 expression; HEK-293 ATXN2-luciferase reporter, luminescence, 24 h; Potency, µM (doses to about 57 µM), without a hit: at the highest dose activity change, negative = inhibition, usual class: inhibitors; 360,000 compounds, 0.72% hits; also: % is scaled to controls: 0 for no effect and ±100 for the full control effect; nearly all actives have a fitted effect of over 55% in size
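qHTS (up to 57 uM final) was run with 24 h compound exposure of reporter cells at 37 °C. Each well was multiplexed: SteadyGlo luminescence measured ATXN2-luciferase expression after a fluorogenic Gly-Phe-AFC viability readout (25 uM final).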
* = called active by the depositor; i = inactive; ? = inconclusive; / = no result given; ! = repeats disagree; [ ] = another dose, or the depositor's remark. Rows were chosen to be rich in hits. Some 2.7% of all compounds tested hit in one or more screens of this group. Calls follow the shape of the dose curve; as a rule, active = well fitted curve in the direction sought with a large enough effect; inconclusive = small, poorly fitted or top-dose-only effect, or another doubt; inactive = no such curve, though single readings can be large; an effect the other way counts as inactive or inconclusive. Potency is read from the fitted curve at half-maximal effect.

SMILES	ATXN viability	HepG2 viability	12-LOX inh	TGFb SMAD3 inh	ATXN2 expr inh
O=C(NCC1CCN(Cc2ccc(F)cc2)CC1)C1CCCN(c2ncnc3c2nc2n3CCCCC2)C1 (configuration not stated)	?	-52%	9%	13µM*	/
Cc1cc(=O)oc2c(N)nccc12	35µM*	-112%	/	?	?
O=C(NCc1nc2ccccc2[nH]1)C1=C[C@@H](c2ccc(Br)cc2)C[C@@H](OCc2ccc(CO)cc2)O1	?	-57%	-3%	13µM*	0%
Cc1oc2c(c1C(=O)NC1CCCC1)CN(Cc1ccc(F)cc1)CC2	/	/	13µM*	/	/
Cc1nc(-c2ccc(F)cc2)n(CC(=O)Nc2cc(C(F)(F)F)ccc2Cl)c(=O)c1CCO	/	/	-2%	/	/
CSc1nc2ccccc2c(=O)n1CC(=O)c1ccccc1C	/	/	3%	/	/
CN(Cc1cccc(C(F)(F)F)c1)C(=O)c1cccc(Cl)c1	/	/	-8%[176 µM]	/	/
CC(C1SC(=S)NC1=O)C1SC(=S)NC1=O (configuration not stated)	i	0%	13µM*	13%	/
Cc1ccccc1-c1nccc(-n2ccnc2)n1	/	/	7.9µM*	/	/
CN(C)CCCN(Cc1cccs1)C(=S)NCc1ccccc1	/	/	37%	/	/
CCOC(=O)c1c(S(=O)(=O)N2CCC(C(=O)Nc3ccc(F)cc3)CC2)c(C)n(C)c1C	/	/	5%	/	/
CCCc1cc(=O)c2c(O)ccc(OC)c2o1	i	-1%	25µM*	-3%	7%
COc1ccc(NC(=O)C(=O)NCC(c2ccco2)N2CCc3ccccc3C2)cc1OC (configuration not stated)	i	-23%	?	2.5µM*	-4%
CCCc1cc(CN2CCOCC2)c(O)c(CN2CCOCC2)c1O	i	-42%	35µM*	?	7%
C=C(C)CN1CCN(c2nc3c(c(=O)[nH]c(=O)n3C)n2Cc2ccccc2Cl)CC1	/	/	-5%	/	/
CCOc1ccc(NC(=O)Cc2cccc3ccccc23)c2cccnc12	/	/	-27%	/	/
CC(O)(c1cccc(F)c1)c1nc(-c2ccccc2)cs1 (configuration not stated)	i	-15%	10µM*	-23%	-8%
CCOc1ccc2nc(NC3=NC(c4ccc(OC)cc4)CC(=O)N3)nc(C)c2c1 (configuration not stated)	8.9µM*	-101%	?	?	8.9µM*
CNC(=O)c1cccc(NC(=O)Cc2nc(-c3ccccc3)oc2C)c1	/	/	-2%	/	/
Oc1ccccc1-c1nc2c3ccccc3c3ccccc3c2[nH]1	i	-38%	-5%	16µM*	?
COc1cccc(N2CCN(c3ncnc4c3cnn4-c3ccc(C)cc3C)CC2)c1	10µM*	-60%	-13%	?	7.9µM*
COc1ccc(C(=O)O)cc1N1C(=O)Nc2ccccc2N1O	i	-10%	45µM*	-4%	/
COc1ccc(C(=O)/C=C/C(=O)N(CC(=O)NC2CCCCC2)Cc2ccccc2)c(O)c1	?	-7%	-11%	?	?
CCCCCn1c(NCc2ccccc2OC)nc2ccccc21	?	-43%	6%	16µM*	?
CSc1ccc(CN(C)CC(=O)NC(=O)NC2CCCC2)cc1	/	/	11%	/	/
SMILES	ATXN viability	HepG2 viability	12-LOX inh	TGFb SMAD3 inh	ATXN2 expr inh
O=C(CCS(=O)(=O)c1ccc(F)cc1)Nc1nc(-c2ccccn2)cs1	?	-2%	13%	?	/
O=C(O)CCN1C(=O)/C(=C\c2cccc(Oc3ccccc3)c2)SC1=S	i	-4%	?	7%	-8%
O=C(CC1(O)C(=O)N(CCc2ccccc2)c2ccc(Br)cc21)c1ccccc1 (configuration not stated)	i	-105%	-25%	?	-18%
Cc1cc(C)cc(N=Cc2ccc([N+](=O)[O-])s2)c1	?	-55%	-9%	11µM*	?
O=[N+]([O-])c1cc(S(=O)(=O)Oc2ccccc2)ccc1Cl	i	8.9µM*	2%	?	11%
Cc1ccc(C(=O)C(C)OC(=O)c2c(C)noc2C)cc1 (configuration not stated)	/	/	-6%	/	/
COc1cc(NCCCCCCN)c2ncccc2c1OC	?	-7%	?	0%	16µM*
COc1cc(/C=N/Nc2nncn2/N=C/c2ccc(O)c(OC)c2)ccc1O	i	10µM*	8%	4%	-19%
O=C1CC(c2cccc(Cl)c2)c2cc3c(cc2N1)CCC3 (configuration not stated)	?	-53%	?	10µM*	?
CSC(C)C(=O)NC(CC(C)(C)C)c1ccc(F)cc1 (configuration not stated)	/	/	12%	/	/
COc1ccc(-c2nc3ccc(C)cn3c2Cc2ccc(C)cc2)cc1OC	/	-25%	?	?	-14%
COc1ccc(-c2cn[nH]c2-c2ccc(OCc3ccccc3)cc2O)cc1	i	-142%	?	?	0%
Cc1ccccc1NC(=O)N1CCN(C(=O)c2nsc3ccccc23)CC1	/	/	22%	/	/
COc1ccc(C(=O)NCCSCc2ccccc2)cc1OC	i	12%	-26%	3%	3%
Cc1cccc(Cn2c(SCc3ccc(C(=O)NCCc4ccccc4)cc3)nc3ccncc32)c1	?	-52%	-4%	7.9µM*	-29%
COc1ccc(Nc2nc(-c3cccc([N+](=O)[O-])c3)nc3ccccc23)cc1	i	-31%	-11%	-18%	-25%
NC(=O)c1ccsc1NC(=O)CSc1n[nH]c(N)n1	i	5%	4%	-21%	-12%
COc1cc(C2C3=C(CCCC3=O)OC3=C2C(=O)CCC3)ccc1OCc1cccc(F)c1	/	/	7%	/	/
Cc1cc(F)ccc1-c1cccc(COc2cnc3c(ccn3CC(=O)O)c2)c1	/	/	-19%[176 µM]	/	/
O=C(Cc1ccccc1F)Nc1nc(-c2ccc(F)c(F)c2)cs1	i	-36%	?	?	-30%
Cn1cccc1/C=N/n1c(-c2ccc(C(C)(C)C)cc2)n[nH]c1=S	i	-42%	25µM*	-24%	2%
COC(=O)[C@H](CC(C)C)N(Cc1cn(Cc2ccc(C)cc2)nn1)S(=O)(=O)c1ccccc1Br	/	/	8.9µM*	/	/
O=C(CCc1ncc(-c2ccccc2)o1)Nc1ccc(N2CCOCC2)cc1N1CCOCC1	/	/	-42%	/	/
c1ccc(Nc2ncncc2-c2ccoc2)cc1	/	/	18µM*	/	/
N#C/C(=C/c1ccccc1)c1nc2ccccc2[nH]1	/	/	0%	/	/
N#C/C(=C\c1ccc([N+](=O)[O-])o1)c1nc2ccccc2[nH]1	i	-35%	-9%	?	13µM*
CC(=O)OCC1=C(C(=O)O)N2C(=O)C(NC(=O)c3ccc(COc4ccc(Cl)cc4)o3)C2SC1 (configuration not stated)	i	-14%	40µM*	-15%	-13%
COc1ccc(C(C)=O)cc1CSc1ccccc1C(=O)O	/	/	-2%	/	/
COc1ccc(N(C(=O)CCl)C(C(=O)NCCc2ccccc2)c2cccs2)cc1 (configuration not stated)	13µM*	16µM*	0%	?	28µM*
COc1cc(=O)n2c(c1C(=O)Nc1ccc(Br)cc1F)CCCC2	/	/	20µM*	/	/
